# Source: PubChem BioAssay (University of Kansas High Throughput Screening Laboratory)
# Only some compounds are listed: those with a hit (about 3.5% of all), similar ones and a draw of the others.
# mHTT CaM bind = mutant huntingtin-calmodulin interaction inhibitors – biochemical, AlphaScreen, primary screen; AID 1671202, 2021; P42858; inhibition, % at 15 µM; 3.6% of 190,000 active; AlphaScreen His-mHTT/GST-CaM binding, luminescence;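 further: 0% = both proteins with DMSO and 100% = one protein alone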
# Pf apPOL inh = Pf-apPOL inhibitors, biochemical, fluorescence. Plasmodium falciparum apicoplast DNA polymerase (apPOL). Recombinant Pf-apPOL, molecular beacon fluorescence, 1.5 h. inhibition, % at 10 µM. 0.25% of 210,000 active
# The depositor's hits bear a star; i = inactive; / = no result shown; ! = repeats disagree. No stated cut-off is given here; in the data, active means inhibition above about 50%; inactive means the rest.
SMILES,mHTT CaM bind,Pf apPOL inh
CC(C)(C)N=C1Nc2ccccc2NC12CCCN(C(=O)Cc1ccccc1)C2 (stereo unspecified),76.8*,0.7
COc1ccc(Cl)cc1C(=O)Nc1ccc(-c2nc3ccccc3[nH]2)cc1,90.0*,3.7
CCCn1c(C2CCN(C(=O)Nc3ccccc3C)C2)nc2cccnc21 (stereo unspecified),2.8,-0.9
Cc1cc(C)n(CC2CCN(C(=O)c3ccc4c(c3)OCO4)CC2)n1,-14.5,-11.7
COc1ccc(NS(=O)(=O)C2CCS(=O)(=O)C2)cc1 (stereo unspecified),5.0,99.8*
CC(C)[C@@H](COc1ccccc1)N1CCN(Cc2ccccc2)CCC1=O,-1.4,-5.8
O=C(Nc1ccccc1[N+](=O)[O-])c1ccc(Cl)c(S(=O)(=O)NCc2ccco2)c1,28.9,53.6*
COc1cccc(C2CC(c3cccc([N+](=O)[O-])c3)Nc3nnnn32)c1OC (stereo unspecified),15.0,-9.0
COc1ccc(-n2nc(C(C)(C)C)cc2NC(=O)C2CCC2)cc1,1.2,-4.8
O=C(Cc1csc(-n2cccc2)n1)N1CCC(c2nc3ccccc3s2)CC1,39.4,-32.5
O=C(NCCc1ccccc1)C1CC(c2c(F)cccc2Cl)=NO1 (stereo unspecified),-0.1,-3.3
Oc1ccc(Cl)cc1C1=NNC(c2cccs2)C1 (stereo unspecified),51.7*,-1.2
CCC1=NN(C(=O)c2ccc(Cl)cc2)C(O)(c2ccc(Br)cc2)C1 (stereo unspecified),85.0*,-12.1
CCC(=O)NC(c1ccccc1OC)c1cc([N+](=O)[O-])c2cccnc2c1O (stereo unspecified),100.0*,-3.9
O=C(c1ccc2c(c1)OCO2)N1CCCC(c2n[nH]c(C3CC3)n2)C1 (stereo unspecified),-4.6,-0.7
O=[N+]([O-])c1ccc2nc(Cl)c(Cl)nc2c1,30.5,/
COc1cc(N)ccc1Cc1ccc(N)cc1OC,29.2,-1.9
Cc1cc2c(c(=O)[nH]1)C(=O)O/C2=C\c1ccc(C)o1,69.4*,-2.9
CCN(CC)CCNC(=O)c1c(O)c2cc(F)cc3c2n(c1=O)C(C)CC3 (stereo unspecified),61.0*,-77.6
CCOc1cc(/C=C2\C(=O)Nc3ccc(Br)cc32)cc(Cl)c1O,100.0*,0.5
N#CC1=C(SCC(=O)Nc2ccccc2)NC(=O)CC1c1ccc(Br)cc1 (stereo unspecified),8.9,-3.6
CC1C(=O)N(Cc2cn(CCC3OCCO3)nn2)CCS(=O)(=O)N1Cc1ccc(-c2ccc(Cl)c(Cl)c2)cc1 (stereo unspecified),95.5*,-16.5
O=C(OCc1ccccc1)C1C2C=CC3(CN(c4ccc(Cl)cc4)C(=O)C13)O2 (stereo unspecified),79.6*,-2.1
C=CCN(c1ccccc1)S(=O)(=O)c1ccc(F)c(C(=O)NC2CCCC(C)C2C)c1 (stereo unspecified),-11.0,-1.2
O=C(Nc1c(F)c(F)cc(F)c1F)C1CC2CCCN2C12C(=O)Nc1ccccc12 (stereo unspecified),-2.8,-1.9
SMILES,mHTT CaM bind,Pf apPOL inh
N#CC1=C(N)C(C#N)(C#N)C(c2cccnc2)C2CCCC=C12 (stereo unspecified),5.0,7.2
CC(C)(C)C1CC=C2C(C#N)=C(N)C(C#N)(C#N)C(c3c[nH]c4ccccc34)C2C1 (stereo unspecified),98.0*,23.8
Cc1cc(C2(c3ccc(O)c(C)c3)C(=O)N(C)c3ccc(Br)cc32)ccc1O,87.2*,-5.8
Cc1ccc(C(=O)N2CCc3c(c(C(=O)NCc4ccccc4)nn3C)C2)cc1,75.3*,-2.4
CCCSc1nnc2c(n1)OC(c1cc(OC)c(O)c(OC)c1)Nc1ccccc1-2 (stereo unspecified),-7.0,-0.2
O=C(CS(=O)(=O)c1cccc2nsnc12)Nc1ccc(Cl)cc1,1.0,-1.6
OCCn1c(-c2ccc(F)cc2)csc1=Nc1ccccc1,43.0,-6.1
COc1ccc2oc(=Nc3cccc(/C=C/C(=O)O)c3)c(C(N)=O)cc2c1,6.0,-2.0
O=C(Cn1cc([N+](=O)[O-])nc1[N+](=O)[O-])N(Cc1ccccc1)Cc1ccccc1,14.0,1.1
CC(=O)Nc1ccc(NC2=C(N3CCCCC3)C(=O)c3ccccc3C2=O)cc1,12.4,-1.1
CN1CCCN(C(=O)C2CC(=O)N(c3ccc4c(c3)CCN4C(=O)C3CC3)C2)CC1 (stereo unspecified),2.4,-5.9
O=C(NCC1CCCO1)c1cc(-c2ccc3c(c2)OCO3)nc2ccccc12 (stereo unspecified),-36.0,-2.8
COc1ccc(-c2nc3n(n2)C(c2ccc(OC)c(OC)c2)C2=C(CCCC2=O)N3)cc1 (stereo unspecified),16.3,-0.8
COc1ccc(-c2oc(N=CN3CCCCCC3)c(C#N)c2-c2ccc(OC)cc2)cc1,20.0,3.1
CC1=NN(c2nc(-c3ccccc3)cs2)C(=O)/C1=C/c1ccco1,76.0*,8.7
O=C(CNC1CCCCC1)N1c2ccccc2C=Cc2ccccc21,30.4,-3.1
O=C1Nc2ccc(Br)cc2/C1=C\c1c(Cl)cccc1Cl,100.0*,2.8
CC1=CC(=O)C(C(C)C)=C/C1=N\OC(=O)c1ccc(C)cc1,i,-5.5
Nc1ccc(N2CCN(C(=O)c3ccccc3)CC2)c(Cl)c1,3.8,1.0
CC(=O)NCC(=O)NC(C(=O)Nc1ccc2c(c1)OCO2)c1ccc(C)cc1 (stereo unspecified),5.0,-3.8
O=C(C(Cc1ccccc1)N1C(=O)c2ccccc2C1=O)N1CCCCCC1 (stereo unspecified),7.0,-1.8
Oc1c(Cl)cc(Cl)cc1C=NNC(=S)NCC1CCCO1 (stereo unspecified),/,69.9*
COc1ccc(C(=O)NC(N2CCCCCC2)C(Cl)(Cl)Cl)cc1 (stereo unspecified),11.0,-2.4
Cn1nc(COCc2ccccc2)c2c1CCN(S(=O)(=O)c1ccc(F)cc1)C2,29.8,1.6
Cc1ccccc1-n1nc2c(c1NC(=O)c1cccc(Cl)c1)CSC2,71.0*,-5.4
SMILES,mHTT CaM bind,Pf apPOL inh
Cc1cccc(C(=O)Nc2nnc3ccccn23)c1,21.7,-6.9
COCCNC(=O)C1CCCN(C(=O)c2cc(C)cc(C)c2)C1 (stereo unspecified),3.9,-1.6
O=C(Nc1nc2c(s1)CCCC2)c1coc(NC(=O)c2cccs2)n1,27.7,-100.5
COc1ccc(SC[C@H](Cc2ccccc2)N2CCN(CC(C)C)CCC2=O)cc1,-30.1,-5.4
O=C1NC(=Nc2ccccc2Cl)S/C1=C/c1cccc(C(=O)O)c1,4.0,-6.9
Cc1ccccc1C1CCCN1C(=O)Nc1cccc(Cl)c1 (stereo unspecified),-13.9,1.7
Cc1ccc(NC(=O)C2CCN(c3cc(=O)n(C)c(=O)n3C)CC2)cc1,34.8,-5.4
Cc1ccc(NC(=O)C2(S(=O)(=O)c3ccc(Cl)cc3)CC2)cc1F,-22.0,84.3*
CC(=O)Nc1ccccc1NC(=O)COc1ccccc1,-7.1,5.4
Cc1ccc([N+](=O)[O-])cc1NC(=O)C1CC1,0.2,0.4
Cn1ccc2c(-c3ccccc3F)cc3c(c21)C1CCC3C1 (stereo unspecified),13.1,-2.9
CCCCCNC(=O)C1CC(=O)N(CCc2c[nH]c3ccc(C)cc23)C1 (stereo unspecified),6.3,-0.3
COc1ccccc1CN1CCc2nc(N3CCN(c4ncccn4)CC3)ncc2C1,100.2*,4.9
